Screening results: PubChem, National Center for Advancing Translational Sciences (NCATS)
In the library only some 1.3% were active in any assay of this set; here they are far more common.
hERG WT inh = qHTS for Inhibitors of KCHN2 3.1: Wildtype qHTS; U2OS, BacMam KCNH2, thallium flux FluxOr; stronger effect = lower value; activity change, % at 1.84 µM; 340,000 tested, 0.37% active;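 active = maximum activity change below -70%; inconclusive = maximum activity change between -70% and -50%; inactive = maximum activity change above -50%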; note: % is set by controls: 0 for no effect and ±100 for the full control effect
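U2OS cells were transduced with wild-type KCNH2 virus (2.03 x 10^8 / mL) for 4 h at room temperature, then cultured overnight at 37 C. Thallium flux was read with FluxOr dye. Rate constants were normalized to DMSO controls.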
TRPML1 inh = qHTS for Inhibitors of the Human Mucolipin Transient Receptor Potential 1 (TRPML1). 390,000 tested, 0.02% active. TRPML1-inducible cells, Ca2+ dye fluorescence, FDSS; stronger effect = lower value; inhibition of EC80 agonist-evoked calcium signal. AID 624415, 2012. activity change, negative = inhibition, % (concentration not given with the values); in the data active = activity change below about -50%; inconclusive = between about -30% and that limit;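 note: stimulus is agonist 54-4 at its EC80 concentration; % is set by controls: 0 for no effect and ±100 for the full control effect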
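TRPML1-DL cells, Tet-induced overnight (~16 h, 37 °C) at 1,500 cells/well, were loaded with Ca8 no-wash dye plus quencher for 45-90 min at room temperature. Compounds were pinned during FDSS kinetic reading; agonist 54-4 at EC80 (4 uM final) then added.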
TRPV1 ag = HTS Assay for Compounds that Act as Agonists of the Vanilloid Receptor 1; Transient receptor potential cation channel subfamily V member 1 (Homo sapiens), Q8NER1; TRPV1-expressing cells, Fluo-8 calcium influx, agonist mode; activation, % at 8.33 µM; 320,000 tested, 0.19% active; AID 540275, 2011; in the data active = activation above about 80%; inconclusive = between about 30% and that limit; note: 0% is about no effect
Target sequence (Q8NER1 whole entry, looked up): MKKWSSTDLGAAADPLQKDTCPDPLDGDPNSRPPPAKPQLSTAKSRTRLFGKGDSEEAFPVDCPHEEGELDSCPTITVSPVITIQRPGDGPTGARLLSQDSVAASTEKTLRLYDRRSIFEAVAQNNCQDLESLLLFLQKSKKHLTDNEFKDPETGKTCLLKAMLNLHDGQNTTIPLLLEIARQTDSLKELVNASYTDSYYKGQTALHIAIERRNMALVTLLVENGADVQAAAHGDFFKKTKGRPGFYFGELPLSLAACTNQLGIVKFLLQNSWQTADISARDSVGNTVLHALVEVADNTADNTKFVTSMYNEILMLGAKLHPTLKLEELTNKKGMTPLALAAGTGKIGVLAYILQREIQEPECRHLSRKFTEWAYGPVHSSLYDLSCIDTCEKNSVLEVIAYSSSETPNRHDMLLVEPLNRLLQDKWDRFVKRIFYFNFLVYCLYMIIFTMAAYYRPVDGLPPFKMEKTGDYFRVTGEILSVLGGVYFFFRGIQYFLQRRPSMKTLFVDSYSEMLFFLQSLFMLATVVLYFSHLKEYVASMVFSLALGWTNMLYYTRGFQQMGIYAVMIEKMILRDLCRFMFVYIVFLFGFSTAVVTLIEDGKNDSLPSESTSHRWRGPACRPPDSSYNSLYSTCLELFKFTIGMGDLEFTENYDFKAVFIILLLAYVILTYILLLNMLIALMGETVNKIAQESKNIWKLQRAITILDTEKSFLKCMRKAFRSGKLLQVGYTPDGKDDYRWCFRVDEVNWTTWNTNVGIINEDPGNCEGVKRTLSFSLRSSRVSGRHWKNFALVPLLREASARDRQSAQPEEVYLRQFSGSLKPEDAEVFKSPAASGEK
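Cells expressing TRPV1 were dye-loaded with Fluo-8 and read kinetically: 10 s baseline, 3 min after compound (agonist portion), then 2 min after EC20 capsaicin (allosteric enhancer portion). Calcium-bound dye fluorescence at 480/520 nm.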
KCNH2 3.1 inh = qHTS for Inhibitors of KCHN2 3.1: Mutant qHTS; activity change, % (tested at about 1.8 µM); U2OS KCNH2 3.1, thallium flux FluxOr; stronger effect = lower value; 340,000 tested, 0.95% active; AID 720553, 2013;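 active = maximum activity change below -70%; inconclusive = maximum activity change from -70% to -50%; inactive = maximum activity change above -50%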;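 note: thallium influx rate constant from kinetic fluorescence after stimulation buffer; % is set by controls: 0 for no effect and ±100 for the full control effect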
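We transduce U2OS cells with the mutant 3.1 virus, culture them overnight, load FluxOr with Red40 quencher for 45 min, then add stimulation buffer and read kinetically for 2 min to derive a normalized rate constant.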
TRPV1 PAM = HTS Assay for Compounds that Act as Potentiators of the Vanilloid Receptor 1; Transient receptor potential cation channel subfamily V member 1 (Homo sapiens), Q8NER1; TRPV1-expressing cells, Fluo-8 calcium influx, capsaicin EC20 potentiation; potentiation, % at 8.33 µM; 320,000 tested, 0.02% active; in the data active = potentiation above about 80%; inconclusive = between about 30% and that limit; note: 0% is about no effect
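TRPV1-expressing cells were cultured overnight at 35.5C and loaded with Fluo-8 calcium dye for 40 to 90 min at room temperature. After a 10 s baseline, compound was added and calcium influx was read kinetically for 3 min (ex 480/em 520 nm).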
TRPML1 agonist = qHTS for Agonists of the Human Mucolipin Transient Receptor Potential 1 (TRPML1); TRPML1-expressing cells, Ca2+ dye fluorescence, FDSS; Mucolipin-1 (Homo sapiens), Q9GZU1; 410,000 tested, 0.12% active; activation, % (test concentration not listed); in the data active = activation above about 50%; inconclusive = mostly about 30% to 49%; note: 0% is about no effect
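Agonist activity was taken from a 110 s kinetic Ca2+ dye read on the FDSS after pinning compounds onto TRPML1-DL cells. The cells were seeded at 1,500/well with Tet inducer, incubated about 16 h, then dye-loaded at room temperature.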
* marks the source's active call; other numbers are inactive results; u = inconclusive; x = not tested or not shown.

SMILES	hERG WT inh	TRPML1 inh	TRPV1 ag	KCNH2 3.1 inh	TRPV1 PAM	TRPML1 agonist
Cc1sc2nc(CSc3ccccc3)nc(N3CCC(C(N)=O)CC3)c2c1C	x	13.6	u	3.1	-1.7	1.7
O=C(NCCN1CCOCC1)c1cc(-c2cccs2)on1	-11.4	-11.0	-0.3	-172.0*	5.6	-0.2
Cc1cc2nc3c(=O)n(CCc4ccccc4)c(=O)[nH]c3nc2cc1N	2.6	-27.2	u	13.5	-30.1	114.0*
CCNCCNC(=O)c1c(O)c2cccc3c2n(c1=O)CCC3	-179.2*	1.6	1.1	7.9	-11.4	-0.5
Cc1ccc(NC(=O)c2ccc(Cl)cc2Cl)c(C(=O)c2ccccc2)c1	x	9.8	x	x	x	2.5
CCCCC(CC)CNC(=O)c1ccc(Cn2c(=O)[nH]c3cc(OC)c(OC)cc3c2=O)cc1 (configuration not stated)	x	-4.3	x	x	x	-0.6
CC(=O)c1ccc(N2CCN(CC(O)COC(c3ccccc3)c3ccccc3C)CC2)cc1 (configuration not stated)	-25.3	13.5	0.5	-94.2*	10.2	0.9
COc1ccc(CCNC(=O)c2c(Cl)ccc(Cl)c2OC)cc1OC	-1.0	-5.0	1.6	-96.5*	-4.5	-0.8
CCCCn1c(=O)[nH]c2nc3cc(N)ccc3nc2c1=O	-9.0	-20.9	u	-2.2	-31.7	73.7*
CC[C@@H](C)[C@H](NC(=O)OCc1ccccc1)c1nnc([C@@H](NC(=O)OCc2ccccc2)[C@@H](C)CC)o1	4.5	-2.1	17.1	-85.8*	-10.5	1.9
C=C1CCN([C@@H](Cc2ccccc2)C(=O)NCc2ccc(Cl)cc2)S(=O)(=O)c2ccccc21	-15.2	-17.4	x	-70.4*	x	2.2
O=S(=O)(Nc1c(Br)cc(Br)c2cccnc12)C1CC1	x	-10.0	-6.7	x	15.5	1.3
Cc1c(C(=O)Nc2cccc(C#N)c2)sc2nc3n(c(=O)c12)CCCCC3	x	12.6	x	x	x	-0.5
O=C(c1cc2sccc2n1Cc1ccc(F)cc1)N1CCN(c2nc3ccccc3s2)CC1	-15.9	21.9	3.1	-90.0*	7.0	1.9
Cc1ccc([N+](=O)[O-])c(OCCN2CCC(Cc3ccccc3)CC2)c1	-4.2	29.1	3.2	-93.3*	17.6	1.1
CC(C)CC(c1nnnn1C(C)C)N1CCN(c2cccc(Cl)c2)CC1 (configuration not stated)	1.7	-18.4	0.6	-19.6	13.1	84.0*
Cc1cccc(NC(=O)c2sc(NC(=O)c3ccco3)c(C#N)c2C)c1C	6.8	0.7	1.0	-83.0*	6.3	-0.4
CC(OC(=O)C1CC1)C(=O)Nc1cccc(S(=O)(=O)N2CCOCC2)c1 (configuration not stated)	12.3	29.4	x	-133.7*	x	2.1
CN1CCN(C(=O)c2cnn(-c3ccccc3)c2NC(=O)c2ccc(Br)cc2)CC1	-79.5*	-4.8	x	-75.8*	x	-0.1
Cn1c(CCN2CCN(c3ccccn3)CC2)nc2cc(NS(=O)(=O)c3ccccc3)ccc21	-27.8	24.8	4.1	-76.3*	3.2	-0.4
O=[N+]([O-])c1ccc(CN2CCC(Cc3ccccc3)CC2)cc1	3.2	x	0.2	u	-0.6	x
Cc1nc(NCC(=O)c2c[nH]c3ccccc23)sc1C	x	x	x	x	x	-1.0
C(=C\c1ccnc2ccccc12)/c1ccc2ccccc2n1	x	x	x	x	x	-0.6
Cc1ccc(NC(=O)CN2C(=O)NC(Cc3c[nH]c4ccccc34)C2=O)cc1 (configuration not stated)	-25.7	0.4	-6.2	-100.6*	7.7	-1.1
O=C(C1CC1)N1c2ccccc2Sc2ccccc21	4.3	-5.1	3.1	-82.8*	11.4	1.6
SMILES	hERG WT inh	TRPML1 inh	TRPV1 ag	KCNH2 3.1 inh	TRPV1 PAM	TRPML1 agonist
Fc1cccc(Cl)c1C1Nc2cccc3cccc(c23)N1	-4.2	x	16.9	5.8	1.0	x
OCCC1CN(CC#Cc2ccccc2)CCN1C1CCCC1 (configuration not stated)	12.0	-2.0	1.3	7.6	-14.3	0.2
CC(=O)c1ccc(NC(=O)c2cc3sccc3n2Cc2ccc(F)cc2)cc1	x	4.4	x	x	x	0.2
Cc1ccc2nc(-c3cccc(NC(=O)CSc4ccc(Cl)cc4)c3)oc2c1	x	8.5	x	x	x	0.4
COc1ccc(-c2noc(CCC(=O)NCCCN3CCN(c4ccc(F)cc4)CC3)n2)cc1	39.8	-0.5	-5.3	3.2	22.0	0.2
COc1ccc(-c2ccnc3nc(N4CCOCC4)nn23)cc1	-4.2	15.8	1.2	-107.5*	-15.6	1.0
Cc1cccc(-c2ccc(NC(=O)C3CCN(CC4CC4)CC3)cc2)c1	-6.6	-21.6	-3.2	-38.5	2.0	0.7
CC(C)(C)n1ncc2c(=O)n(Cc3cc(F)c(F)cc3Cl)cnc21	x	2.3	x	x	x	0.7
CCc1cc2c(=O)n(Cc3ccco3)c(SCC(=O)N(C)C3CCS(=O)(=O)C3)nc2s1 (configuration not stated)	-89.5*	-4.9	-5.1	-110.6*	5.9	-1.0
Cc1nnc(NC(=O)c2sc3nc(-c4cccs4)cc(C(F)(F)F)c3c2N)s1	-8.2	19.2	17.9	-11.1	1.2	51.8*
Fc1cccc(Cl)c1CSC1=NCCS1	-7.1	-11.1	6.6	-1.4	-2.2	2.1
Cc1cccc(-n2ncc3c(Nc4ccc(Oc5ccc(Cl)cc5)cc4)ncnc32)c1	x	55.3	x	x	x	0.8
CC(C)CCC(CCN1CCCC1)c1ccc2c(c1)OCO2 (configuration not stated)	u	-13.3	x	-104.7*	x	0.3
Cc1ccc(S(=O)(=O)Nc2ccccc2N2CCCCC2)cc1	-7.8	-3.0	x	5.0	x	76.4*
COc1cccc(CNC(=O)c2ccc(CSc3nc4ccncc4n3Cc3cccc(C)c3)cc2)c1	x	3.7	x	x	x	0.1
